Here are results for 40 sequences from the supplement of paper PMC6555819.

In this experiment the test system is VDR:RXRa (NR concentration 270 nM, RXRa partner concentration 90 nM). The experiment can be described thus: PBM binding z-score (relative to random genomic background probes); higher = stronger binding; sequences stand for … in GC…GCGATTGACAGCGTAGAATGAAGG
Here is the method:
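Protein-binding microarray (Agilent 4x180K custom design, double-stranded 60-nt probes: 5' GC cap, 34-nt variable region, 24-nt constant primer region; full probe sequence given). Purified or IVT nuclear receptor:RXRα heterodimers (3:1 NR:RXRα, mostly 270:90 nM) or homodimers were incubated for 1 h in PBS with 2% milk and no ligand, then detected with Alexa488 antibodies. Fluorescence from o1-orientation probes (~5 replicates averaged) was converted to z-scores against 500 random hg19 background probes. Variable regions are seed direct-repeat (DR0–DR5) sites, all their single-nucleotide variants and half-site ablations.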
With GCGACTGGGGCATCAGCAGGTCACCATAACTTAA, the PBM binding z-score worked out at 1.75. Sequence CCTACTGGGCCAAAGGTCATCGATTCCAATGCTC returned a PBM binding z-score of 4.53. With CCTTACGGGTCACTCCTGGTTATAGCATCGGAGT, the PBM binding z-score was 2.79. CAAACTAGGTCAAAGGTAAAAGTCGAGCCAACCA displayed a PBM binding z-score of 2.98.

As for TCACATAGGTAAACAGGTGAAAGTCCGTAAGTTA, the PBM binding z-score turned out to be 0.849. In turn, GTACCAAGGTGAATAGATCGTTGATGAGTAGGCG displayed a PBM binding z-score of -0.155. As for TCTGCTAGGTCAACGATCGTCAGCTAATCTGCTA, the PBM binding z-score was 1.03.

AGAATGAGGTTAGTAAGATCAGGGAATTGCGGTC: the PBM binding z-score is 0.837. CGAACTAGGTCAAGGACATTGAATCTCCGCACGC: the PBM binding z-score was determined as 1.73. Sequence CGTCCAAGGTCAATGCTAGGTCAGGGAAAGCATT yielded a PBM binding z-score of 4.75. As for AGAATGAGGTTAAGATCAGGGCAACAGAATACAT, the PBM binding z-score turned out to be 2.23. For CCTAGCAGGCCAATCTGGGTCACTCACGGCTTGA, the PBM binding z-score was 0.411. Consider CCGGCTGGGGCAGAAAGGTTACCATACCATCCGG, for which the PBM binding z-score was determined as 0.63.

On to GTTATTAGTTGAAAGGGCAACCGAATGATTCTCG, for which the PBM binding z-score is 1.24. As for TAGCCTAGGTGATTCAGGGGCCAGTATAGAAAGC, the PBM binding z-score was -0.381. Sequence CCTAGCAGGCCAGGGTGACTCAAGCATTTCGCTT returned a PBM binding z-score of -0.639. TCATATAGGTAAAAGGTAAAAGTCGGTGTGGTAA yielded a PBM binding z-score of 1.33. Turning to CCTCGGAGGACAACAGGAGCTCAGAGCTGCCAGA, the PBM binding z-score was -0.533. For ATCGAAAGGTCGAGATGAGTATAGAGAAAGGGAA the value was 2.4; for ATTGAAAGGTCGAAGGTGAGTATACCCACCCGAA, 3.13; for ACTCGGAGGACAAAGTTCAGAGCTACGCCAGTGA, 1.95. ATATGTAGGTTAAGGGTCATACAGGTTGGTTCGC had a PBM binding z-score of 5.42.

Consider ATCTCTAGGTAACAAGTTCATTGAAAGAGAGGAC, for which the PBM binding z-score worked out at 3.84. The sequence AATCCAGGGTCACTAGGCCAGAGTAGGTACGAAT returned a PBM binding z-score of 4.31. The sequence CGTCCAAGGTCAGAGAGGTCAGTGCATGCCGAGT returned a PBM binding z-score of 7.42.

In turn, AGAATGAGGTTATACGTAGATCAGGGAGGAAAGT gave a PBM binding z-score of 1.33. In turn, AGAATGAGGCTATACGTAGATCAGGGAAGAAAGT yielded a PBM binding z-score of -0.45. For GCTAGCAGGCCATTTGGATCACTCAATGACGGGC the value was -0.73.

In turn, CCGAGTAGGTTATGGGGCCTTCAGGCAACGGTGA showed a PBM binding z-score of -0.408. Consider TTACCAAGGTGAAGGTCGTTAATCCCTCTGTAGA, for which the PBM binding z-score turned out to be 1.16. CCCGACAGGTGAAAGGTAACTCAGTCTGGTACGC gave a PBM binding z-score of 0.836. Consider GATACTGGGTCAAGGCCAGAGTACGCGTATTGAT, for which the PBM binding z-score came out at 1.46.

The sequence TCTCGGAAGACACGAAAGGTCAGAGCTCGACATC showed a PBM binding z-score of 2.55.

In the case of ACAGACAGGTGATGAAGGAAACTCAGGCTATCAT, the PBM binding z-score was -0.266. Sequence CCGATTAGGTTATGGGGCATTCAGGCAACGGTGA showed a PBM binding z-score of 0.0574. As for ATCGAAAGGTCGACGAGGTGAATATACACCGTTT, the PBM binding z-score came out at 6.16. In the case of ACTAGTTGGTCAGGTGAGGTCACACACAATTCGG it was 4.8; in that of TCTGCCAGGTCAACGATGGTCAGCTAATCTGCTA, 2.49. GATATTAGTTGAAAGGGCAACCGAATGATTCTCG had a PBM binding z-score of 0.661.

Turning to TCATGTAGATCAAGCAGGTTAAGAAAGCCTGAGT, the PBM binding z-score stood at 0.938.
